# Screens deposited in PubChem by National Center for Advancing Translational Sciences (NCATS).
# Hits are enriched below; roughly 19% of the tested compounds scored in any of these assays.
# DT40 TDP1 no CPT – qHTS for Inhibitors of human tyrosyl-DNA phosphodiesterase 1 (TDP1): qHTS in cells in absence of CPT. DT40 Tdp1-/- hTDP1 cells, no CPT, ATP luminescence, 48 h. Potency, µM (doses to about 46.2 µM), inactives show top-dose activity change, negative = growth inhibition, actives largely listed as inhibitors. 420,000 tested, 15% active; further: potency means the concentration at half of the fitted maximal effect; nearly all actives have a fitted effect of over 55% in size
#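 Camptothecin absent (DMSO only). Human TDP1-complemented DT40 knockout cells, 400 cells/well, 37 °C for minimum 48 hr; ATP measured via CellTiter-Glo, 30 min dark incubation, luminescence.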
# IL1B secr inh – inhibitors of inflammasome signaling (IL-1 beta secretion); THP-1 LPS/ATP IL-1B secretion, AlphaLISA, 16 h; stronger effect = lower value; activity change, % at 57.5 µM; 360,000 tested, 4.7% active; AID 743279; in the data active means activity change below about -50%; inconclusive means mostly about -30% to -49%
#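 THP-1 cells pretreated 1 hr with compounds (up to 57.5 uM final), then stimulated with LPS (250 ng/mL final) plus ATP (1.25 mM final); secreted IL-1B measured by AlphaLISA after 16 hr, decreased signal indicating inhibition.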
# ELG1 repair inh – inhibitors of ELG1-dependent DNA repair in HEK293T cells; Potency, µM (doses to about 46.1 µM), without a hit: top-dose activity change, negative = inhibition, most hits filed as inhibitors; 330,000 tested, 2.3% active; HEK293T ELG1-luciferase reporter, luminescence, 16 h; DNA damage induced by 5-fluorouridine; further: potency means the concentration at half of the fitted maximal effect; nearly all actives have a fitted effect of over 55% in size
#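 Cells (2,000 per well) received 5-fluorouridine plus test compound or DMSO and were incubated 16 hr at 37 °C, 5% CO2. Luciferase activity was read by luminescence 30 min after ONE-Glo addition; signal suppression marked inhibition of damage-induced ELG1 function.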
# TDP1 inh – blocks human tyrosyl-DNA phosphodiesterase 1. Q9NUW8. Potency, µM (titrated, usually from 130 µM), for inactives: top-dose activity change, negative = inhibition, most hits filed as inhibitors. 350,000 tested, 0.28% active. recombinant TDP1, AlphaScreen DNA substrate cleavage; further: potency means the concentration at half of the fitted maximal effect; nearly all actives have a fitted effect of over 40% in size
# Target sequence (Q9NUW8 whole entry, looked up): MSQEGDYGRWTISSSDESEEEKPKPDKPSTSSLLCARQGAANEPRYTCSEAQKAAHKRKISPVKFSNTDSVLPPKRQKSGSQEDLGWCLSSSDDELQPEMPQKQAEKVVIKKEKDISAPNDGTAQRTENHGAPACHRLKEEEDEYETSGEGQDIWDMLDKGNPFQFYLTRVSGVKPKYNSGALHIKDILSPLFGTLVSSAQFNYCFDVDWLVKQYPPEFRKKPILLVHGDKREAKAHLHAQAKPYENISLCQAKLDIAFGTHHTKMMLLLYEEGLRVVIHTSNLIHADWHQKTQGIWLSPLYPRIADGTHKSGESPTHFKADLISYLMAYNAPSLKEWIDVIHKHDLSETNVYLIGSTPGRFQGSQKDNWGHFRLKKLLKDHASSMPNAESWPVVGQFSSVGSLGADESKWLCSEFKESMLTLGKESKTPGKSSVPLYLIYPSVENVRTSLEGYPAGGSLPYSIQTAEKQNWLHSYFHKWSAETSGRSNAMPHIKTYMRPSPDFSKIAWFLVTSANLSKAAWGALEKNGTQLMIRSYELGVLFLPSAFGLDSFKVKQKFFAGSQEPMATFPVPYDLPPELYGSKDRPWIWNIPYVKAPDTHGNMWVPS
#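 E. coli-derived human Tdp1, 1 nM final. Cpd preinc 15 min RT; substrate 15 nM final, 5 min RT; AS bead mix 10 ug/ml final, 10 min RT. Signal loss = tyrosine-FITC cleavage. No-enzyme wells = max signal.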
# DT40 TDP1 CPT – growth inhibition of DT40 Tdp1-/-;hTDP1 cells with camptothecin (screen for TDP1 inhibitors). chicken DT40 Tdp1-/-;hTDP1 cells + 20 nM CPT, ATP luminescence, 48 h. Potency, µM (doses to about 46.2 µM), for inactives: top-dose activity change, negative = growth inhibition, most hits filed as inhibitors. 420,000 tested, 12% active; further: potency means the concentration at half of the fitted maximal effect; nearly all actives have a fitted effect of over 55% in size
#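 Chicken DT40 Tdp1-/- cells complemented with human TDP1, 400 cells/well, exposed to compounds plus 20 nM camptothecin for at least 48 h at 37 C; viability read as ATP content by CellTiter-Glo luminescence.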
# Giardia kill – kills Giardia lamblia. Giardia lamblia trophozoite viability. activity change, % at 7.66 µM, hits read low. 340,000 tested, 0.15% active. AID 540267; in the data active means activity change below about -80%; inconclusive means between about -30% and that limit;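 further: parasites exposed to compound for two days anaerobically before the ATP read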
#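 Compounds were tested on trophozoites seeded at 100 cells/well and held 48 hrs at 37 deg C anaerobically. An ATP-based luminescent kit measured the remaining live cells.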
# An asterisk follows results filed as active; ? = inconclusive; / = no result shown; [ ] = another dose, or the depositor's remark. Unless noted, the call rests on the fitted dose curve; in most records, active means well fitted curve in the direction sought with a large enough effect; inconclusive means small, poorly fitted or top-dose-only effect, or another doubt; inactive means no such curve, though single readings can be large; an effect the other way counts as inactive or inconclusive. On the % scale 0 is the no-effect control and ±100 the full control effect.
SMILES,DT40 TDP1 no CPT,IL1B secr inh,ELG1 repair inh,TDP1 inh,DT40 TDP1 CPT,Giardia kill
O=C(N/N=C/c1c(O)n(C2CCCCC2)c(=S)[nH]c1=O)c1ccccc1,?,21.8,?,2.9%,?,-17.7
CC12CCC3c4ccc(OP(=O)(N5CC5)N5CC5)cc4CCC3C1CCC2=O (stereo not given),13µM*,40.0,/,/,14.6µM*,-12.7
CN(CC1COc2ccccc2O1)c1nc(-c2cccnc2)nc2ccccc12 (stereo not given),23.1µM*,?,16.4µM*,8.1%,20.6µM*,8.9
N[C@H](C(=O)O)[C@@H]1CC(Cl)=NO1,2.11µM*,/,/,/,1.68µM*,/
c1ccc(CCN2CCC(N3CCN(c4ccccc4)CC3)CC2)cc1,-14.0%,0.0,21.4%,6.1%,1.7%,5.9
O=C1NC(=S)NC(=O)C1=Cc1ccc(OCc2ccccc2)cc1,?,-14.9,/,/,?,-17.6
CC[C@H](CC[C@H](C)[C@@H]1CC[C@@H]2[C@H]3CC=C4C[C@@H](O)CC[C@]4(C)[C@H]3CC[C@]21C)C(C)C,/,/,/,12.8%[21 µM],/,/
O=C(Nc1ccc(Br)cc1C(=O)c1ccccc1)c1ccccc1,?,/,/,1.3%[12.3 µM],?,/
Oc1ccc2c3c1OC1c4oc5ccccc5c4C[C@@]4(O)[C@@H](C2)N(CC2CC2)CC[C@]314 (stereo not given in full),?,-50.1*,1.4%,2.6%,-25.3%,-8.9
Cc1oc(-c2cccc(Cl)c2)nc1CN1CCC(C(=O)NC(C)c2ccccc2)CC1 (stereo not given),4.61µM*,/,/,4.6%,4.11µM*,/
COC(=O)C1=C(c2cc3ccccc3s2)C[C@@H]2CC[C@H]1N2C(=O)NCc1ccc(C(F)(F)F)cc1,18.4µM*,-52.0*,/,/,?,0.1
CN1C(=O)C(=Cc2ccc(N3CCOCC3)o2)C(=O)N(C)C1=O,-8.0%,11.6,?,2.7%,-11.7%,1.3
CCCCN(CC)c1c([N+](=O)[O-])cc(C(F)(F)F)cc1[N+](=O)[O-],18.4%,/,/,10.1%[56.1 µM],-4.5%,/
c1cc(CN2CC3(CCNCC3)C2)ccn1,-16.3%,/,/,/,-12.6%,/
COc1ccc(N2CCN(C(CNC(=O)Oc3ccccc3)c3cccnc3)CC2)cc1 (stereo not given),-24.9%,-0.7,0.5%,5.3%,-7.9%,-13.1
Cc1cccc(-n2c(O)c(/C=C3/C(c4ccccc4)=Nc4ccccc43)c(=O)[nH]c2=O)c1,2.31µM*,73.7,18.8%,/,2.91µM*,9.9
COc1ccc(C(c2nnnn2-c2c(C)cccc2C)N2CCC3(CC2)C(=O)NCN3c2ccccc2)cc1 (stereo not given),20.6µM*,-64.5*,/,/,14.6µM*,/
COc1ccc(-c2ccc3n2Cc2cnnn2-c2ccccc2-3)cc1,?,-8.6,/,/,?,-3.4
CCOC(=O)[C@]12Cc3cc(OC)ccc3[C@H]1N(C)C(=O)c1ccccc12,?,?,/,/,-26.7%,/
C[C@]12Cc3cn4c(nc3C=C1CCC1C2CC[C@@]2(C)[C@H]1CC[C@@]2(O)C#N)nc1ccccc14 (stereo not given in full),/,/,/,2.4%[56.1 µM],/,/
CC(C)C[C@H](NC(=O)CNC(=O)[C@H](CCC(N)=O)NC(=O)[C@H](Cc1ccc(O)cc1)NC(=O)[C@@H](NC(=O)[C@H](Cc1ccc(O)cc1)NC(=O)CNC(=O)[C@@H](N)CCCN=C(N)N)C(C)C)C(=O)O,/,/,/,4.9%,/,/
COC(=O)C1=C(C)NC(C)=C(C(=O)O[C@H]2CCN(Cc3ccccc3)C2)[C@H]1c1cccc([N+](=O)[O-])c1,23.7µM*,/,/,/,?,/
O=C1NC(=O)N(c2ccccc2)C(=O)/C1=C\c1ccc([N+](=O)[O-])s1,8.2µM*,-69.4*,-1.4%,3.9%,20.6µM*,7.5
CCc1ccc2c(CN3CC=C(c4ccccc4)CC3)cc(=O)oc2c1,16.4µM*,10.0,17.0%,1.9%,?,8.4
COC1=C(C)C(=O)c2c(c(COC(N)=O)c3n2C[C@@H]2[C@@H]3N2C)C1=O (stereo not given in full),0.0251µM*,/,/,/,0.1µM*,/
SMILES,DT40 TDP1 no CPT,IL1B secr inh,ELG1 repair inh,TDP1 inh,DT40 TDP1 CPT,Giardia kill
Cc1cc(Cl)ccc1C(=O)C1CCCN(C2CCSCC2)C1 (stereo not given),20.6µM*,-27.9,-3.8%,2.8%,25.9µM*,-3.5
CCOC(=O)[C@]12Cc3c(cc(OC)c(OC)c3OC)[C@H]1N(CCC(=O)OC)C(=O)c1ccccc12,16.4µM*,-116.3*,/,/,18.4µM*,/
Cn1c(=O)oc2cc(S(=O)(=O)NC3CCCCCCC3)ccc21,?,-4.4,-3.5%,0.0%,-21.5%,-7.7
CN(C)S(=O)(=O)c1cccc(C(=O)N2CCC(C(=O)O)(c3ccccc3)CC2)c1,-3.6%,-1.1,-1.3%,11.6%,5.5%,11.2
ClCc1ccccc1,/,/,/,9.9%,/,/
CCC12CN3CC(CC)(CN(C1)C3c1ccccn1)C2=O (stereo not given),-21.5%,/,/,4.7%,1.9%,/
Clc1ccc(Cl)cc1,-6.9%,/,/,8.1%[56.1 µM],-9.8%,/
CCc1ccccc1NC(=O)c1cccn(Cc2ccccc2F)c1=O,-0.5%,/,/,0.0%,-9.6%,/
Oc1cc(O)c2c(c1)OC(c1cc(O)c(O)c(O)c1)C(O)C2 (stereo not given),?,/,/,15.8µM*,3.26µM*,/
CCOP1(=S)Oc2cc3c(cc2C(C(=O)OC)(C(F)(F)F)O1)OCO3 (stereo not given),?,-5.3,5.3%,-2.2%,13µM*,13.6
CC(C)(C)OC(=O)C(Br)CCBr (stereo not given),/,/,/,6.2%,/,/
Nc1cc(C(=O)Nc2ccc(Cl)cc2)ccc1N1CC2CC(C1)c1cccc(=O)n1C2 (stereo not given),10.3µM*,-2.4,?,4.6%,20.6µM*,-12.5
O=c1[nH]c(=S)[nH]c(O)c1N=Nc1ccc2c(c1)OCCO2,25.9µM*,-14.2,?,-5.5%,14.6µM*,-19.9
CO/C1=C\C(C)=C\[C@@H](C)[C@@H](O)[C@@H](C)C/C(C)=C/C=C/[C@H](OC)[C@@H]([C@@H](C)[C@@H](O)[C@H](C)[C@@]2(O)C[C@@H](O)[C@H](C)C(C(C)C)O2)OC1=O (stereo not given in full),/,/,/,16.1%,/,/
CN(CC(=O)N1CCc2ccccc21)S(=O)(=O)c1cccs1,-26.2%,-1.9,?,3.9%,-9.7%,-0.7
O=c1[nH]c2ccccc2n1C1CCN(Cc2ccc(-c3[nH]c4cc5ncnc5cc4nc3-c3ccccc3)cc2)CC1,2.91µM*,0.0,/,19.3%,2.31µM*,/
CN1CCCC(C(=O)c2ccc(-c3ccccc3)cc2)C1 (stereo not given),18.4µM*,-12.5,28.3%,/,?,6.6
O=c1[nH]c(=O)n(Cc2ccc(F)cc2)c(O)c1C=NCCCO,-2.8%,0.8,16.3%,5.3%,3.5%,-2.4
O=C1NC2C(=CC(O)C(O)C2O)c2cc3c(cc21)OCO3 (stereo not given),0.291µM*,-101.2*,/,/,0.411µM*,-4.6
COc1ccccc1CNCCc1ccc(F)cc1,-20.9%,0.0,-6.6%,/,?,24.9
O=C1NC(=S)NC(=O)C1=Cc1cccc2cc3ccccc3cc12,2.59µM*,-99.2*,?,-12.7%,5.17µM*,-10.1
